# Experimental data: PubChem BioAssay (NCATS)
# Inconclusive results are not listed. A call without a number means that no potency is given here. Activity calls are given as the source filed them. Calls follow the shape of the dose curve; as a rule, active = well fitted cell-killing curve with a large enough effect; inconclusive = small, poorly fitted or top-dose-only effect, or effect the other way; inactive = no such curve, though single readings can be large or run the other way.
# Tests used:
# [1] = Quantitative High-Throughput drug screen in 47 multiple myeloma cell lines against the NCATS MIPE library collection: JJN3_DSMZ cell viability assay (AID 1918966; also: nearly all actives have a fitted effect of over 50% in size; also: potency is read from the fitted curve at half-maximal effect)
# Outline: (§1)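 We plated 500 myeloma cells per well, pinned in MIPE 4.0 compounds, and incubated for 48 hours at 37C. ATP was then quantified with CellTiter-Glo, with DMSO and media-only wells defining 100% and 0%.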
# [2] = Quantitative High-Throughput drug screen in 47 multiple myeloma cell lines against the NCATS MIPE library collection: H1112_PLB cell viability assay (AID 1918967; also: nearly all actives have a fitted effect of over 30% in size; also: potency is read from the fitted curve at half-maximal effect)
# Outline: as §1
# [3] = Quantitative High-Throughput drug screen in 47 multiple myeloma cell lines against the NCATS MIPE library collection: KMS27_JCRB cell viability assay (AID 1918970); also: nearly all actives have a fitted effect of over 30% in size; also: potency is read from the fitted curve at half-maximal effect
# Outline: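 ATP-based viability (CellTiter-Glo luminescence) is measured in cells treated 48 h with approved and investigational drugs at 37 °C. Controls are DMSO-only wells for full viability and media-only wells for none.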
# [4] = Quantitative High-Throughput drug screen in 47 multiple myeloma cell lines against the NCATS MIPE library collection: KMS12PE_JCRB cell viability assay (AID 1918972); also: nearly all actives have a fitted effect of over 30% in size; also: potency is read from the fitted curve at half-maximal effect; as to viability: series mostly up to about 46 µM
# Outline: (§2)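 Approved and investigational drugs from MIPE 4.0 were added by pin tool to 500 cells per well. After 48 hours at 37C, ATP-based CellTiter-Glo luminescence indicated remaining viability.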
# [5] = Quantitative High-Throughput drug screen in 47 multiple myeloma cell lines against the NCATS MIPE library collection: KMS26_JCRB cell viability assay (AID 1918975); also: nearly all actives have a fitted effect of over 45% in size; also: potency is read from the fitted curve at half-maximal effect
# Outline: (§3)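 qHTS of the MIPE 4.0 collection: 500 myeloma cells/well, 48 h drug exposure at 37C in 5% CO2, then CellTiter-Glo for 5 min at room temperature before luminescence reading.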
# [6] = Quantitative High-Throughput drug screen in 47 multiple myeloma cell lines against the NCATS MIPE library collection: MMM1_PLB cell viability assay (AID 1918976); also: potency is read from the fitted curve at half-maximal effect; nearly all actives have a fitted effect of over 35% in size
# Outline: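 MIPE 4.0 approved/investigational drugs; 500 cells/well; 48 h 37 °C humidified 5% CO2; CTG luminescence readout; DMSO = 100%, media = 0% viability.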
# [7] = Quantitative High-Throughput drug screen in 47 multiple myeloma cell lines against the NCATS MIPE library collection: KMS12BM_JCRB cell viability assay (AID 1918971); also: nearly all actives have a fitted effect of over 35% in size; also: potency is read from the fitted curve at half-maximal effect
# Outline: as §3
# [8] = Quantitative High-Throughput drug screen in 47 multiple myeloma cell lines against the NCATS MIPE library collection: Karpas25_ECACC cell viability assay (AID 1918968; also: nearly all actives have a fitted effect of over 35% in size; also: potency is read from the fitted curve at half-maximal effect)
# Outline: as §1
# [9] = Quantitative High-Throughput drug screen in 47 multiple myeloma cell lines against the NCATS MIPE library collection: INA6_PLB cell viability assay (AID 1918965; also: potency is read from the fitted curve at half-maximal effect; nearly all actives have a fitted effect of over 55% in size)
# Outline: as §2
# [10] = Quantitative High-Throughput drug screen in 47 multiple myeloma cell lines against the NCATS MIPE library collection: KMS20_JCRB cell viability assay (AID 1918973); also: nearly all actives have a fitted effect of over 45% in size
# Outline: as §1
compound,measurement,setting,value
O=[N+]([O-])c1ncc[nH]1,Potency,[1],inactive
same,Potency,[2],inactive
same,Potency,[3],inactive
same,Potency,[4],inactive
same,Potency,[5],inactive
same,Potency,[6],3.32 µM (active)
Cc1nc(-c2ccc(-c3ccc(C(=O)N4CCc5cc6c(cc54)C4(CCN(C)CC4)CO6)cc3)c(C)c2)no1,Potency,[2],inactive
same,Potency,[3],inactive
same,Potency,[7],inactive
CC(=O)OCC1=C(C(=O)O)N2C(=O)[C@@H](N)[C@@H]2SC1,Potency,[2],inactive
same,Potency,[8],inactive
same,Potency,[3],7.43 µM (active)
C[C@]12CC[C@H](O)CC1=CC[C@H]1[C@H]3CCC(=O)[C@@]3(C)CC[C@@H]12,Potency,[3],inactive
same,Potency,[6],4.69 µM (active)
C[C@]12CC[C@@H]3[C@@H](CCC4=CC(=O)CC[C@@H]43)[C@@H]1CC[C@@H]2OC(=O)CCc1ccccc1,Potency,[2],inactive
same,Potency,[8],inactive
CCOC(=O)c1c(C(C#N)=CN)c2ccc(Cl)c(Cl)c2n1C,Potency,[2],inactive
same,Potency,[3],inactive
CC(=O)Nc1ccc(OC[C@](C)(O)C(=O)Nc2ccc([N+](=O)[O-])c(C(F)(F)F)c2)cc1,Potency,[2],inactive
same,Potency,[5],inactive
CCOP(=O)(OCC)C(C)NC(=O)N(CCCl)N=O (stereo not drawn),Potency,[1],inactive
same,Potency,[2],inactive
same,Potency,[8],inactive
same,Potency,[3],inactive
same,Potency,[4],inactive
COc1ccc(CC2NCCc3cc(OC)c(OC)cc32)cc1OC (stereo not drawn),Potency,[2],inactive
same,Potency,[3],inactive
same,Potency,[5],inactive
CCNC(=O)CC1N=C(c2ccc(Cl)cc2)c2cc(OC)ccc2-n2c(C)nnc21 (stereo not drawn),Potency,[9],6.62 µM (active)
same,Potency,[7],16.6 µM (active)
same,Potency,[5],5.9 µM (active)
same,Potency,[6],16.6 µM (active)
COC1=CC(C)=C[C@@H](C)[C@@H](O)[C@@H](C)CC(C)=CC=C[C@H](OC)[C@H]([C@@H](C)[C@@H](O)[C@H](C)[C@@]2(O)C[C@@H](O)[C@H](C)[C@@H](C(C)C)O2)OC1=O,Potency,[2],1.66 µM (active)
same,Potency,[8],0.0083 µM (active)
same,Potency,[5],0.0033 µM (active)
same,Potency,[6],10.5 µM (active)
O=C1C=CC[C@@H]2[C@H]3CCCN4CCC[C@@H](CN12)[C@@H]34,Potency,[10],inactive
O=C(O)CNC(=O)c1c(O)c2ccccc2n(Cc2ccccc2)c1=O,Potency,[2],inactive
same,Potency,[8],inactive
same,Potency,[3],inactive
same,Potency,[4],inactive
same,Potency,[5],inactive
NC1=NC(=O)N2CC12 (stereo not drawn),Potency,[9],18.7 µM (active)
same,Potency,[3],7.43 µM (active)
CCCN1CCO[C@@H]2c3cc(O)ccc3OC[C@@H]21,Potency,[2],inactive
same,Potency,[8],inactive
same,Potency,[3],inactive
same,Potency,[6],16.6 µM (active)
C[C@@H]1[C@H](O)[C@@H](C)C=CC=CCCC=CC=CC=CC=C[C@H](O[C@H]2O[C@@H](C)[C@H](O)[C@@H](N)[C@@H]2O)CC2O[C@](O)(C[C@@H](O)[C@H](O)CC[C@@H](O)C[C@@H](O)C[C@@H](O)CC(=O)O[C@H]1C)C[C@H](O)[C@H]2C(=O)O,Potency,[1],inactive
same,Potency,[2],inactive
same,Potency,[8],inactive
same,Potency,[3],inactive
same,Potency,[5],inactive
CC(C)N[C@@H]1CCn2c(=O)[nH]c3cccc(c32)[C@@H]1O,Potency,[1],9.35 µM (active)
same,Potency,[2],7.43 µM (active)
same,Potency,[8],0.187 µM (active)
same,Potency,[3],0.833 µM (active)
same,Potency,[4],6.62 µM (active)
same,Potency,[5],26.4 µM (active)
same,Potency,[6],18.7 µM (active)
CC(=O)O[C@@]12CO[C@H]1C[C@H](O)[C@@]1(C)C(=O)[C@H](O)C3=C(C)[C@@H](O)C[C@@](O)([C@@H](OC(=O)c4ccccc4)[C@@H]21)C3(C)C,Potency,[9],1.48 µM (active)
same,Potency,[5],inactive
C[C@]12CCC(=O)C(O)=C1CC[C@@H]1[C@H]3CCC(=O)[C@@]3(C)CC[C@@H]12,Potency,[2],inactive
same,Potency,[3],inactive
same,Potency,[7],20.9 µM (active)
same,Potency,[4],inactive
same,Potency,[5],inactive
same,Potency,[6],2.35 µM (active)
COC(=O)[C@@H](N)CCCN=C(N)N[N+](=O)[O-],Potency,[2],inactive
same,Potency,[3],inactive
C[C@](O)(COc1ccc(C#N)cc1)C(=O)Nc1ccc(C#N)c(C(F)(F)F)c1,Potency,[1],inactive
same,Potency,[8],18.7 µM (active)
O=C(Nc1ccncc1)C(=O)c1cn(Cc2ccc(Cl)cc2)c2ccccc12,Potency,[9],0.0132 µM (active)
same,Potency,[8],0.0469 µM (active)
same,Potency,[3],0.0209 µM (active)
same,Potency,[7],0.148 µM (active)
same,Potency,[5],9.35 µM (active)
same,Potency,[6],14.8 µM (active)
